EBNA-1 inhibitor: blocks EBNA-1 binding to DNA | AID 1950 | inhibition, % at 14.8 µM | 300,000 tested, 0.34% active | EBNA-1 DNA binding, fluorescence polarization; in the data active means inhibition above about 28%
ZTA DNA inh: counter-screen for EBNA-1 inhibitors: inhibitors of Epstein-Barr virus ZTA. P03206. ZTA-DNA binding, fluorescence polarization. inhibition, % at 11 µM. 320,000 tested, 0.15% active. AID 2234; in the data active means inhibition above about 33%
PAFAH1B2 inh: PAFAH1B2 (human) inhibition; P68402; recombinant PAFAH1B2, FP-rhodamine activity probe, fluorescence polarization; inhibition, % at 3.39 µM; 340,000 tested, 1.2% active; AID 492953;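 active means inhibition above the mean of all tested compounds plus 3 SD, cut at about 24% in these data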;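 further: 0% = enzyme with DMSO and 100% = wells lacking PAFAH1B2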
pPAFAH inh: inhibitors of human plasma PAF acetylhydrolase (pPAFAH); Q13093; inhibition, % at 3.39 µM; recombinant pPAFAH, FP-rhodamine probe fluorescence polarization; 330,000 tested, 1.5% active;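 active means inhibition above the mean inhibition across the screen plus 3 SD, cut at about 25% in these data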;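 further: inhibitors block binding of the rhodamine activity-based probe so polarization drops; 0% = enzyme with DMSO and 100% = wells lacking pPAFAH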
Target sequence (Q13093 whole entry, looked up): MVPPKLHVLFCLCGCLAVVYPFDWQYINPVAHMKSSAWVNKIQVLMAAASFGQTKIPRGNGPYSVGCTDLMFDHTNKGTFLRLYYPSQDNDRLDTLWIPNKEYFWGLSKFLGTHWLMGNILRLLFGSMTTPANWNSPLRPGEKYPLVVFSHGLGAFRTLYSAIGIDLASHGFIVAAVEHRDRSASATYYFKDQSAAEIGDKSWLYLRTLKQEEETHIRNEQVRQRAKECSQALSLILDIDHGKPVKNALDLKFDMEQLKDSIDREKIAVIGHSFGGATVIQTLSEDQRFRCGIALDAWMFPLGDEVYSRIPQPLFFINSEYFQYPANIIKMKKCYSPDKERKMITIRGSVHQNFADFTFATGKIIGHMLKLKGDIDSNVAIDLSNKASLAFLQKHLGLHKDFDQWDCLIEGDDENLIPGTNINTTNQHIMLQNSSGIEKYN
PAFAH1B3 FP inh: inhibitors of human PAFAH1B3; AID 492972; recombinant PAFAH1B3, FP-rhodamine probe, fluorescence polarization; inhibition, % at 3.39 µM; 340,000 tested, 0.28% active; Q15102;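 active means inhibition above the screen-wide average of all tested compounds plus 3 SD, cut at about 25% in these data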;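 further: 0% = enzyme with DMSO only and 100% = wells lacking PAFAH1B3 protein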
PAFAH2 inh: inhibitors of human PAFAH2; recombinant PAFAH2, FP-rhodamine activity probe, fluorescence polarization; 340,000 tested, 0.99% active; AID 492956; Q99487; inhibition, % at 3.39 µM;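 active means inhibition above the mean over all tested compounds plus 3 SD, cut at about 30% in these data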;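 further: inhibitors block probe labeling of enzyme so polarization drops; 0% = enzyme with DMSO and 100% = wells lacking PAFAH2 protein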
Starred values were filed as active, the others as inactive; . = no result given; + = active, no number. Rows were chosen to be rich in hits. Some 2.9% of all compounds tested hit in one or more screens of this group.

SMILES | EBNA-1 inhibitor | ZTA DNA inh | PAFAH1B2 inh | pPAFAH inh | PAFAH1B3 FP inh | PAFAH2 inh
CC1CCN(Cc2nnnn2CCCC(=O)NCCc2cnn(C)c2)CC1 | 7 | 0 | 4 | 4 | 12 | 3
CC(C)C(C)NC(=O)CN1C(=O)NC2(CCc3ccccc32)C1=O (configuration not stated) | 5 | 9 | -1 | 0 | -2 | -4
CCOC(=O)CCCC(=O)N1CCOCCOCCOCC1 | 11 | -11 | 2 | 6 | 7 | 6
O=S(=O)(NCc1ccccc1)NCc1ccc(Cl)cc1Cl | -17 | 22 | 28* | 2 | 4 | 9
O=c1c(-c2ccccc2)c(-c2ccccc2)oc2cc(O)cc(O)c12 | -13 | -1 | 22 | 1 | 8 | 4
O=C(O)c1ccc(N/N=C/c2cc3ccccc3nc2Cl)cc1 | 2 | 4 | -1 | 18 | 9 | 5
Nc1nc(CCl)nc(N(c2ccccc2)c2ccccc2)n1 | -5 | 1 | . | 1 | . | .
O=C(O)c1cc([N+](=O)[O-])ccc1NCCCc1ccccc1 | -4 | 15 | 50* | 27* | 3 | 14
Cc1c(C(=O)NNC(=S)Nc2ccc(S(N)(=O)=O)cc2)oc2ccccc12 | 0 | -2 | 9 | 28* | 14 | 2
CC1CC(NC(=O)CCn2c(=O)oc3ccccc32)CC(C)(C)C1 (configuration not stated) | -2 | 3 | 38* | 3 | 7 | 44*
CC(C)CNC(=O)COC(=O)c1ccc2c(c1)C(=O)N(Cc1ccco1)C2=O | -2 | -6 | 0 | 27* | 0 | 5
N=c1c(S(=O)(=O)c2ccc(Br)cc2)cc2c(=O)n3ccccc3nc2n1Cc1ccco1 | 14 | 7 | 4 | 27* | 6 | 6
COc1ccc2nc(-c3ccco3)c(-c3ccco3)nc2c1 | -5 | -2 | 26* | 47* | 33* | 56*
COc1ccc(Cl)cc1NC(=O)CC1CCCC1 | -1 | 11 | 4 | -2 | 1 | 6
O=C(O)CCc1ccc(S(=O)(=O)Nc2cc(C(F)(F)F)ccc2N2CCCC2)cc1 | . | . | 30* | . | 1 | 8
Cc1cccc(C(=O)OCC(=O)Nc2ccc(N3CCCCC3)cc2)c1O | 1 | 20 | 5 | 1 | 1 | 8
CN(CC(=O)NCCc1ccccc1)Cc1ccco1 | -1 | -13 | 5 | -1 | 2 | -1
Cc1nc(N2CCC(C)CC2)c2c(C)c(C(=O)Nc3cccc(C(F)(F)F)c3)sc2n1 | 3 | 8 | -15 | -2 | -25 | -31
O=C(NCc1ccccc1)c1ccc2nccnc2c1 | 0 | 0 | 7 | 4 | 18 | 3
CCC(=O)NCc1c(C)c(C)n(Cc2ccccc2)c1-n1cccc1 | -3 | 21 | 28* | 5 | -1 | 5
CC(C)c1ccc(S(=O)(=O)N2CCN(C(=O)[C@@H]3CCCN3C(=O)c3cccs3)CC2)cc1 | . | . | 6 | . | 5 | 3
O=C(CSC(=S)N1CCOCC1)Nc1nc(-c2ccccc2)c(-c2ccccc2)o1 | 5 | 9 | 0 | -1 | 7 | 2
COc1ccc(CCNC(=O)COC(=O)/C=C/c2cccs2)cc1 | 5 | -12 | -4 | 10 | 5 | 23
O=C1Nc2ccccc2SC(c2ccccc2)C1O (configuration not stated) | -3 | -2 | 6 | 34* | 1 | 12
Nc1[nH]ncc1-c1ccc(F)cc1 | -8 | -2 | -1 | 30* | -8 | -2
SMILES | EBNA-1 inhibitor | ZTA DNA inh | PAFAH1B2 inh | pPAFAH inh | PAFAH1B3 FP inh | PAFAH2 inh
CC(C)(C)c1ccc(C(=O)N2CCNCC2)cc1 | -2 | 5 | 1 | 27* | 6 | -3
Cc1ccc2[nH]c(O)c(N=NC(=O)c3ccc(NS(=O)(=O)c4cccs4)cc3)c2c1 | -9 | -18 | 26* | 26* | 10 | 0
Cc1ccc(C)c(Cn2nnc3c(=O)[nH]c(C(=O)NCC4CCCO4)nc32)c1 (configuration not stated) | 12 | -2 | 67* | 0 | 2 | 2
CN(C)C(CNC(=O)c1cc(S(=O)(=O)N2CCOCC2)ccc1F)c1cccs1 (configuration not stated) | . | . | 6 | 3 | 7 | 1
NS(=O)(=O)c1cccc(NC(=O)COC(=O)CSCc2ccccc2)c1 | . | . | 2 | 28* | 8 | 14
COc1cc(/C=C2/C(=O)ON=C2c2ccccc2)ccc1O | 3 | -9 | 6 | -3 | 4 | -5
O=C(COC(=O)CCc1c[nH]c(=O)[nH]1)Nc1ccccc1 | 3 | 3 | 1 | 2 | -1 | 34*
COc1ccc(Nc2nc3ccccc3nc2NS(=O)(=O)c2ccc(NC(C)=O)cc2)cc1 | -16 | -3 | 7 | 27* | 8 | 10
COc1cccc(CCNC(=O)CC2C(=O)NCCN2Cc2ccc(C)o2)c1 (configuration not stated) | -2 | -25 | 0 | 4 | 5 | -5
COc1cccc(-n2cnnc2SC(C)C(=O)NC2CCCC2)c1 (configuration not stated) | . | 11 | 3 | -3 | 6 | 1
COc1ccc(Nc2nc(-c3cc4cccc(OC)c4oc3=O)cs2)cc1 | 2 | 17 | 0 | 12 | -2 | -2
Cc1ccc(Nc2nnc(SC/C(O)=C(\C#N)c3nc4ccccc4[nH]3)s2)c(C)c1 | -7 | 9 | 21 | 29* | 8 | -1
CCCCn1c(NC(=O)c2ccc(F)cc2)c(C#N)c2nc3ccccc3nc21 | -19 | 10 | . | 9 | . | .
c1ccc(-c2nc(-c3ccco3)n3ccccc23)cc1 | -6 | 13 | 3 | 25* | 3 | 1
Cc1ccc(/C=N/Nc2ccc(C(=O)O)cc2)s1 | -4 | 6 | 2 | 26* | -1 | 19
O=C(c1cccc(S(=O)(=O)NCc2ccccc2)c1)N1CCN(Cc2ccccc2)CC1 | -8 | -12 | 68* | 27* | 4 | 3
CN(c1cccc(NC(=O)CCSc2ccccc2)c1)S(C)(=O)=O | -10 | -4 | 8 | 9 | 2 | 8
Cc1ccc(S(=O)(=O)NCCC(=O)Nc2ccc(Cl)c(Cl)c2)cc1 | 4 | 6 | 29* | 1 | -4 | 6
CN(Cc1ccccc1)S(=O)(=O)c1ccc2c(c1)CCC(=O)N2 | -14 | -3 | -1 | 5 | 7 | 8
Cc1ccccc1N=Cc1cccc(O)c1O | -8 | -2 | 9 | 32* | 2 | 3
CCCOc1ccc(N2C(=O)CC(SCCc3nc4ccccc4[nH]3)C2=O)cc1 (configuration not stated) | -6 | -6 | 1 | 2 | -4 | -1
COc1ccc(N2CCN(C(=O)CNC(=O)c3cccc(Br)c3)CC2)cc1 | 6 | 8 | 0 | 9 | 6 | 10
c1ccc(NC2=NCCN2CCCC2CCCCC2)cc1 | 0 | -6 | 0 | 6 | 4 | -5

Compound activity (PubChem)
